Compound activity deposited in PubChem BioAssay by several laboratories.
Sampled rows, rich in hits. Any-hit rate of the full collection: about 4.3%.
Wnt act = Wnt/beta-catenin pathway activators, primary screen, cell-based, plate reader, single point; Wnt/beta-catenin reporter cell assay, activator; activation, % at 9.35 µM; 300,000 tested, 1.2% active; AID 743398, 2014; in the data active = activation above about 30%, passing the limit was not always enough; inconclusive = no clear call, values can overlap the other calls;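 also: 0% = neutral control wells and 100% = positive control wells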
HSF-1 act = HSF-1 activators, primary screen, NIH3T3-HGL cells, MG132 stress, luminescence, single point; NIH3T3-HGL HSF-1 luciferase reporter, 8 h; 100% = twice DMSO control signal; activation, % at 9 µM; 300,000 tested, 1.7% active; AID 504408, 2011;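 active = mean replicate activation of at least 50% with a set share of replicates each reaching 50%; inconclusive = only one of those two conditions met; inactive = mean below 50% and too few replicates reaching it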;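 also: 0% = median of the neutral control wells and 100% = twice that signal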
MITF act = activators of MITF-driven TRPM1 promoter reporter, primary screen, cell-based, SK-MEL-5, luciferase, single point | SK-MEL-5 TRPM1-promoter luciferase, 24 h; % of positive control, neutral wells = 0 | activation, % at 12.5 µM | 300,000 tested, 0.75% active;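 active = mean activation of at least 80% with every replicate also reaching 80%; inconclusive = mean reaches 80% but some replicate falls short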;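 also: 0% = neutral control wells and 100% = parthenolide positive control wells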
HSF1 inh = HSF1 inhibitors in luciferase reporter cells, primary screen, cell-based, NIH3T3, luminescence; activity change, negative = inhibition, % at 7.5 µM (by protocol); NIH3T3-HGL HSE-luciferase, MG132-induced, luminescence 8 h; hits give low values; 300,000 tested, 0.77% active;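 active = more than half of replicate wells show activity change below -50%, luminescence cut by over half; inconclusive = some wells, but at most half, below -50%; inactive = no replicate well below -50%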;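 also: luciferase reports HSF-1 transcriptional activity via heat shock element; 0% = median of DMSO wells and -100% = zero luminescence signal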
SMARCA2 activ = SMARCA2 (BRM) function activators, primary screen, cell-based, luminescence, high throughput; MG213 cells, MMTV-luciferase reporter, dexamethasone, overnight; activation, % at 9.1 µM; 370,000 tested, 1% active; AID 652017, 2013; in the data active = activation above about 7.8%;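 also: 0% = vehicle wells and 100% = reference activator wells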
esBAF inh = Bmi1 luciferase reporter increase in mESCs, primary screen, esBAF inhibitor project, mouse ES cells, Bmi1 luciferase knock-in, single point; 24 h; 100% = twice the neutral-well signal; reporter increase, % at 12.5 µM; 350,000 tested, 2% active; AID 602393, 2012; in the data active = activation above about 40%; inconclusive = no clear call, values can overlap the other calls;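 also: 0% = median of the plate's neutral control wells and 100% = double that signal; a rise in the Bmi1 reporter signal indicates esBAF inhibition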
SMARCA2 act conf = SMARCA2 (BRM) function activators, confirmation, cell-based, luminescence, triplicate; shares compounds with SMARCA2 activ; MG213 cells, MMTV-luciferase with dexamethasone, overnight; MG213 cells expressing E1A, Rb sequestered; DMSO wells 0%, reference activator 100%; activation, % at 9.1 µM; 3,500 tested, 30% active; AID 652260, 2013;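 active = activation above its plate's cutoff, the mean activation of tested wells plus 3 SD, cut at about 7.9% in these data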
VP16 Luc act = GAL4-VP16 luciferase reporter activation, counter-screen for SMARCA2 (BRM) activator project, cell-based, pG5luc, luminescence, high throughput | 3,500 tested, 41% active | activation, % at 9.1 µM | shares compounds with SMARCA2 activ | HEK293 GAL4-VP16 pG5luc reporter; scaled: DMSO wells 0%, SAHA wells 100%;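 active = activation above the solvent-only control well mean plus 3 SD, averaged across control plates, cut at about 5.2% in these data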
The depositor's hits bear a star; ? = inconclusive; · = no result given.

SMILES | Wnt act | HSF-1 act | MITF act | HSF1 inh | SMARCA2 activ | esBAF inh | SMARCA2 act conf | VP16 Luc act
O=C(C[C@@H]1C[C@@H]2c3cc(NC(=O)C4CCOCC4)ccc3O[C@@H]2[C@H](CO)O1)NCc1cccc(F)c1 | · | · | · | · | · | 3 | · | ·
Fc1ccc(/C=C\c2nccc3c2[nH]c2ccccc23)cc1 | 3 | 44 | 0 | 21 | 16* | 12 | 4 | 3
Cc1noc(C)c1NC(=O)N[C@H]1CC[C@@H](CC(=O)N2CCCCC2)O[C@H]1CO | · | · | · | · | · | 3 | · | ·
CCOc1ccccc1NC(=O)CSc1nnc(-c2ccncc2)o1 | 3 | -2 | -3 | 3 | 1 | 5 | · | ·
C[C@@H]1CNCCN1c1ccc(N2CCN(Cc3ccccc3)[C@@H](C)C2)c(C#N)c1 | -9 | · | · | · | 1 | · | · | ·
CCC(=O)N(C)C[C@@H]1Oc2ncc(-c3ccccc3OC)cc2C(=O)N([C@H](C)CO)C[C@@H]1C | · | · | · | · | · | 4 | · | ·
O=C(O)c1ccc(N/N=C/c2ccnc3ccccc23)cc1 | 1 | -11 | 80 | 1 | 3 | · | · | ·
CCNC(=S)Nc1cccc(S(=O)(=O)NC2=NCCC2)c1 | 2 | -6 | -1 | 0 | 0 | · | · | ·
CN1C(=O)c2cc(NC(=O)c3cccs3)ccc2OC[C@H]2O[C@@H](CC(=O)NCC(F)(F)F)CC[C@@H]21 | · | · | · | · | · | 3 | · | ·
O=C(c1cc(-c2ccccc2O)on1)N1CCc2ccccc2C1 | 0 | 23 | 24 | 16 | 8.6* | 15 | 2 | 1
O=C(Nc1cccc(-c2cn3cccnc3n2)c1)c1ccc2c(c1)OCO2 | · | -7 | 36 | -12 | 4 | 27 | · | ·
O=C(N/N=C/c1ccc(-c2ccccc2C(=O)O)o1)c1cccs1 | 1 | 12 | 6 | 7 | 8.6* | · | 1 | 3
CCNC(=S)Nc1ccc(Oc2ccccc2)cc1 | -4 | 28 | -1 | 5 | -3 | · | · | ·
Cc1csc2nc(CSc3nc4ccccc4o3)cn12 | 34* | · | ? | · | 8.9* | 44* | 6 | 4
CCCCCCCCCc1conc1C(=O)/C=C/c1oc2c(c1C)CCC(C)C2 (stereo unspecified) | -3 | · | · | · | 9.0* | · | -7 | 0
S=C(Nc1ccccc1)c1ccccn1 | · | 28 | 15 | 21 | 8.2* | 80* | 30* | 9.4*
C[C@@H]1CN([C@H](C)CO)C(=O)c2ccccc2-c2ccccc2CO[C@@H]1CN(C)C(=O)Nc1cccc(C(F)(F)F)c1 | · | · | · | · | · | 2 | · | ·
COc1ccc(C(=O)N2CCN(c3cccc(Cl)c3)CC2)cc1S(=O)(=O)NC1CC1 | -2 | · | 44 | · | 4 | -13 | · | ·
CC(=O)NCCCC(=O)NC(CCC(=O)OCc1ccccc1)C(=O)OCc1ccccc1 (stereo unspecified) | 1 | 9 | 7 | -4 | 8.0* | -3 | -3 | 1
O=C(NCCCc1ccccc1)c1ccc(Br)o1 | 17 | 29 | · | 26 | 9.7* | 25 | 1 | 0
C[C@H](CO)N1C[C@H](C)[C@H](CN(C)S(=O)(=O)c2ccccc2)Oc2ccc(N(C)C)cc2CC1=O | · | · | · | · | · | -6 | · | ·
C[C@@H]1CN([C@H](C)CO)C(=O)c2cc(C#CC(C)(C)O)cnc2O[C@@H]1CN(C)C(=O)c1ccccc1F | · | · | · | · | · | -3 | · | ·
CCC(=O)N1N=C(c2c(-c3ccccc3)c3cc(Cl)ccc3[nH]c2=O)CC1c1ccco1 (stereo unspecified) | · | 2 | -13 | -9 | 10* | · | -3 | 0
COc1cc(-c2cnc3c(NC=O)cc(-c4ccc(N5CCN(C)CC5)cc4)cn23)cc(OC)c1OC | 1 | · | · | · | 8.5* | 1 | 9.3* | 14*
CN(C)c1ccc(NC(=O)/C=C/c2ccccc2Cl)cc1 | 42* | 54* | 92* | 20 | 8.2* | · | 7 | 11*
SMILES | Wnt act | HSF-1 act | MITF act | HSF1 inh | SMARCA2 activ | esBAF inh | SMARCA2 act conf | VP16 Luc act
CC(=O)c1ccc(NC(=O)c2ccc([N+](=O)[O-])o2)cc1 | 6 | 91* | · | 94 | 9.4* | 26 | 19* | 4
CCCC#Cc1ccc2c(c1)O[C@@H](CN(C)Cc1ccncc1)[C@@H](C)CN([C@H](C)CO)S2(=O)=O | · | · | · | · | · | -6 | · | ·
COc1cccc(CNC(=O)C[C@@H]2CC[C@H]3[C@H](COc4ccc(NC(C)=O)cc4C(=O)N3C)O2)c1 | · | · | · | · | · | -4 | · | ·
O=C(NNCc1ccccc1)c1ccccn1 | 36* | · | 37 | · | 15* | 5 | 4 | 16*
C[C@@H]1CN([C@@H](C)CO)S(=O)(=O)c2ccc(C#CCN(C)C)cc2O[C@H]1CN(C)C | · | · | · | · | · | 2 | · | ·
C[C@H](CO)N1C[C@H](C)[C@H](CN(C)Cc2ccc(O)cc2)OCc2cnnn2CCCC1=O | · | · | · | · | · | 1 | · | ·
Cc1noc(C)c1NC(=O)Nc1ccc2c(c1)C(=O)N([C@@H](C)CO)C[C@H](C)[C@H](CN(C)S(=O)(=O)c1ccccc1)O2 | · | · | · | · | · | -4 | · | ·
CCOC(=O)C1CCCN(C(=O)/C=C/c2ccc(Cl)cc2)C1 (stereo unspecified) | 9 | -1 | -7 | 5 | 1 | · | · | ·
CNC(=O)C[C@H]1CC[C@H]2[C@H](COc3ccc(NS(=O)(=O)c4ccc(F)cc4)cc3C(=O)N2C)O1 | · | · | · | · | · | 0 | · | ·
Cc1cc(-c2nc3ncccc3o2)ccc1NC(=O)c1ccc([N+](=O)[O-])o1 | 0 | · | 3 | · | -1 | 2 | · | ·
C/C=C/c1ccc([C@@H]2[C@H](C#N)N(c3nc(CC)cs3)[C@H]2CO)cc1 | · | · | · | · | · | 4 | · | ·
Cc1[nH]ccc2cc3nc4ccccc4c3cc12 | 13 | · | · | · | 18* | -1 | 76* | 1
O=C(Nc1ccc(Cl)cn1)c1ccc([N+](=O)[O-])o1 | 54* | 140* | -31 | 96 | 11* | · | 14* | 4
CO[C@H]1CN(C)C(=O)c2cc(NC(=O)C3CCC3)ccc2OC[C@H](C)N(Cc2ccncc2)C[C@@H]1C | · | · | · | · | · | 3 | · | ·
Cc1nn(C)cc1/C=N/NC(=O)c1ccco1 | 5 | 5 | 32 | 1 | 9.1* | 34 | 8 | 2
O=C(c1cc2cc(Br)ccc2o1)N1CCN(c2ccccc2)CC1 | 13 | 22 | 2 | 21 | 8.1* | 21 | 1 | 5
